Only some compounds are listed: those with a hit (about 8% of all), similar ones and a draw of the others.
HT1080 IDH1KD tx – qHTS for induction of synthetic lethality in tumor cells producing 2HG: qHTS for the HT-1080-IDH1KD cell line. HT-1080 IDH1 knockdown viability, ATP luminescence, 48 h. Potency, µM (series often up to 46.1 µM), usual class: cytotoxic. 2% of 360,000 active
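Knockdown cells (IDH1KD HT-1080) received compounds 2 h after plating at 750 cells/well and were kept 48 h at 37 °C in 5% FBS RPMI. A CellTiter-Glo luminescence read gave % activity for curve fitting.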
KB-V1 MDR tox – qHTS assay for MDR1-selective chemotherapeutics: Primary screen using the drug-selected MDR subline cells KB-V1 | AID 1347076, 2019 | KB-V1 MDR cells viability, CellTiter-Glo, 72 h | Potency, µM (highest dose often 46.1 µM), actives largely listed as cytotoxic | 3.4% of 400,000 active; also: nearly all actives have a fitted effect of over 60% in size
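KB-V1, DMEM (no phenol red) + 10% FBS; cpd pin-transferred, titration series; 72 h, 37 degrees C; CellTiter-Glo, luminescence. Data normalized, curve-fit.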
KB-3-1 tox – qHTS assay for MDR1-selective chemotherapeutics: Primary screen using the parental adenocarcinoma cell KB-3-1. AID 1347075, 2019. 1.4% of 400,000 active. KB-3-1 viability, CellTiter-Glo ATP luminescence, 72 h. Potency, µM (doses to about 46.1 µM), usual class: cytotoxic; also: nearly all actives have a fitted effect of over 60% in size
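72 h, 37 °C compound treatment of KB-3-1 parental cells; CellTiter-Glo added, 10 min, luminescence read. Data corrected against DMSO-only plates and normalized before curve fitting.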
SW480 rerep – A quantitative high throughput screen for small molecules that induce DNA re-replication in SW480 colon adenocarcinoma cells. SW480 DNA re-replication, Hoechst DNA content imaging, 48 h. Potency, µM (series often up to 46.1 µM), hits mostly activators. 1.8% of 340,000 active. AID 624297, 2012; also: nearly all actives have a fitted effect of over 55% in size
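Per well, 250 cells were exposed to pinned compound for 48 hr. Nuclear DNA was visualised with Hoechst (40 min, 37 C) and total object intensity recorded by fluorescence scanning.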
MCF10A rereplic – A quantitative high throughput screen for small molecules that induce DNA re-replication in MCF 10a normal breast cells | MCF 10A DNA re-replication, Hoechst nuclear intensity, 48 h | Potency, µM (top dose mostly 46.1 µM), hits mostly activators | 2.9% of 350,000 active | AID 624296, 2012; also: nearly all actives have a fitted effect of over 50% in size
HT1080NT lethal – qHTS for induction of synthetic lethality in tumor cells producing 2HG: qHTS for the HT-1080-NT fibrosarcoma cell line | 1.6% of 360,000 active | HT-1080-NT fibrosarcoma viability, CellTiter-Glo ATP luminescence, 48 h | Potency, µM (doses to about 46.1 µM), hits mostly cytotoxic;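 also: NT is the 2HG producing partner of a matched IDH1 knockdown line; nearly all actives have a fitted effect of over 55% in size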
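A 48-hour cytotoxicity screen used HT-1080-NT cells plated 2 hours before compound delivery. ATP-based CellTiter-Glo luminescence measured viability, normalized to DMSO and no-cell controls.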
Of the large screens only hits and unclear results are named; the others gave an inactive call. Calls follow the shape of the dose curve; as a rule, active = well fitted curve in the direction sought with a large enough effect; inconclusive = small, poorly fitted or top-dose-only effect, or another doubt; inactive = no such curve, though single readings can be large; an effect the other way counts as inactive or inconclusive.

CC(c1ccco1)N(C(=O)c1cc(Cl)cc(Cl)c1)c1ccccn1 (configuration not stated)	KB-V1 MDR tox inconclusive
Cc1nc(SCC(=O)NCC2CCCO2)c2cc(-c3ccccc3)sc2n1 (configuration not stated)	KB-V1 MDR tox inconclusive, KB-3-1 tox inconclusive, MCF10A rereplic 20.6µM, HT1080NT lethal inconclusive
Cn1cc([N+](=O)[O-])c(C(=O)Nc2ccn(Cc3c(F)c(F)cc(F)c3F)n2)n1	HT1080 IDH1KD tx 6.31µM, KB-V1 MDR tox inconclusive, SW480 rerep inconclusive, MCF10A rereplic inconclusive, HT1080NT lethal 7.08µM
O=S(Cc1ccc(Br)cc1)Cc1nnc(SCc2ccc(Br)cc2)n1-c1ccccc1 (configuration not stated)	HT1080 IDH1KD tx inconclusive, KB-V1 MDR tox 2.91µM, KB-3-1 tox 16.4µM, SW480 rerep inconclusive, MCF10A rereplic 23.1µM
Cc1ccc(C2C(C#N)=C(N)N(c3cccnc3)C3=C2C(=O)CCC3)c(C)c1 (configuration not stated)	none
CC(C)CCNC(=O)C12CN(Cc3ccccc3)CC1C(c1ccc([N+](=O)[O-])cc1)=NO2 (configuration not stated)	KB-3-1 tox inconclusive
COc1cc(NC(=O)c2ccccc2)ccc1NC(=O)c1cc2ccccc2o1	MCF10A rereplic inconclusive
CC12CCC(c3c(C(=O)Nc4nccs4)nn(-c4ccccc4)c31)C2(C)C (configuration not stated)	HT1080 IDH1KD tx 14.1µM, HT1080NT lethal inconclusive
COC(=O)c1ccc2c(c1)C(C)(C)C(/C=C/c1ccc(OC)c(OC)c1OC)=[N+]2C	HT1080 IDH1KD tx 12µM, KB-3-1 tox 5.2µM, MCF10A rereplic inconclusive, HT1080NT lethal 12µM
CCC(C)Sc1cc(C(F)(F)F)c(C(=O)Nc2ccc(Cl)cc2)cn1 (configuration not stated)	HT1080 IDH1KD tx 23.1µM, KB-V1 MDR tox inconclusive, MCF10A rereplic inconclusive, HT1080NT lethal inconclusive
O=P(O)(O)OC[C@H]1O[C@](O)(COP(=O)(O)O)[C@@H](O)[C@@H]1O	none (no result: HT1080 IDH1KD tx, KB-V1 MDR tox, KB-3-1 tox, HT1080NT lethal)
COc1cccc2c1C(=O)c1c(O)c3c(c(O)c1C2=O)C[C@](O)(C(C)=O)C[C@H]3O[C@@H]1C[C@@H](N)[C@@H](O)[C@@H](C)O1	HT1080 IDH1KD tx 0.41µM, KB-3-1 tox inconclusive, HT1080NT lethal 0.65µM
O=C(CNC(=O)c1ccccc1F)NCc1cccnc1	KB-V1 MDR tox inconclusive
CC(NS(=O)(=O)c1ccccc1[N+](=O)[O-])c1ccccn1 (configuration not stated)	KB-3-1 tox inconclusive (no result: HT1080 IDH1KD tx, SW480 rerep, MCF10A rereplic, HT1080NT lethal)
COc1ccc(-c2nnc(CSc3nc4ccccc4c(=O)n3C)o2)cc1OC	KB-V1 MDR tox 3.66µM
CCC(c1nnnn1-c1ccc2c(c1)OCCO2)N1CCN(c2cccc(C)c2C)CC1 (configuration not stated)	HT1080 IDH1KD tx inconclusive, KB-3-1 tox inconclusive, HT1080NT lethal inconclusive (no result: SW480 rerep, MCF10A rereplic)
COc1ccc(S(=O)(=O)N2CCCN(CC(=O)Nc3ccccc3F)CC2)cc1	KB-V1 MDR tox 9.2µM
Cc1nc2ccccc2n1CC(O)Cn1c2ccccc2c2ccccc21 (configuration not stated)	KB-V1 MDR tox inconclusive, KB-3-1 tox 18µM, SW480 rerep inconclusive, MCF10A rereplic inconclusive
Cc1cc(C)cc(NC(=O)c2ncn(-c3ccccc3)n2)c1	none (no result: HT1080 IDH1KD tx, SW480 rerep, MCF10A rereplic, HT1080NT lethal)
CC(=O)c1ccc(NC(=O)CCOc2ccccc2)cc1	none (no result: HT1080 IDH1KD tx, SW480 rerep, MCF10A rereplic, HT1080NT lethal)
Cc1nn(C)c(C)c1CNC(=O)/C=C/c1ccccc1F	KB-V1 MDR tox 18µM
COc1ccc(NC(=O)C2CCCN(S(=O)(=O)c3c(C)[nH]c(=O)[nH]c3=O)C2)cc1OC (configuration not stated)	KB-V1 MDR tox inconclusive
COc1ccc2c(=O)cc(-c3ccncc3)oc2c1OC	HT1080 IDH1KD tx 23µM, KB-V1 MDR tox inconclusive, KB-3-1 tox inconclusive, SW480 rerep inconclusive, MCF10A rereplic inconclusive, HT1080NT lethal inconclusive
Cc1ccc(NC(=O)N2CC3CCCN3c3ccccc32)c(C)c1 (configuration not stated)	none (no result: HT1080 IDH1KD tx, SW480 rerep, MCF10A rereplic, HT1080NT lethal)
CCCN(CC(=O)Nc1ccccc1C)C(=O)C1CCN(c2ncnc3sc(C)c(C)c23)CC1	KB-V1 MDR tox 20.6µM, MCF10A rereplic inconclusive

Screens deposited in PubChem by National Center for Advancing Translational Sciences (NCATS).
